Measured values reported in PubChem BioAssay (NCATS).
Records with an inconclusive call do not appear. Calls of active or inactive are those of the source. Calls come from the whole dose curve; as a rule, active = well fitted inhibition curve with a large enough effect; inconclusive = small, poorly fitted or top-dose-only effect; inactive = flat fitted curve, though single readings scatter.

Assays:
[1] = qHTS profiling for inhibitors of Plasmodium falciparum proliferation (AID 504749); note: nearly all actives have a fitted effect of over 60% in size;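 for activity, negative = inhibition: 0% = DMSO vehicle and full inhibition = artemisinin control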; conditions: P. falciparum in erythrocytes, SYBR Green DNA, 72 h
Method in brief: (§1)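 Three-day growth assay of blood-stage parasites in erythrocytes (0.3% parasitemia, 2.5% hematocrit) at 37 C, 5% CO2, quantified by SYBR Green DNA staining after overnight detergent lysis.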

[2] = system: 3D7; assay: as above; conditions: P. falciparum in erythrocytes, SYBR Green DNA, 72 h; series mostly up to 28.7 µM
Method in brief: as §1

[3] = system: 7G8; assay: as above; conditions: P. falciparum in erythrocytes, SYBR Green DNA, 72 h; series mostly up to 28.7 µM
Method in brief: as §1

[4] = system: AA1029; assay: as above; conditions: P. falciparum in erythrocytes, SYBR Green DNA, 72 h; series mostly up to 28.7 µM
Method in brief: as §1

[5] = system: AS120; assay: as above; conditions: P. falciparum in erythrocytes, SYBR Green DNA, 72 h; series mostly up to 28.7 µM
Method in brief: as §1

[6] = system: ATS189; assay: as above; conditions: P. falciparum in erythrocytes, SYBR Green DNA, 72 h; series mostly up to 28.7 µM
Method in brief: as §1

[7] = system: ATS95; assay: as above; conditions: P. falciparum in erythrocytes, SYBR Green DNA, 72 h; series mostly up to 28.7 µM
Method in brief: as §1

[8] = system: C2A; assay: as above; conditions: P. falciparum in erythrocytes, SYBR Green DNA, 72 h; series mostly up to 28.7 µM
Method in brief: as §1

[9] = system: CP185; assay: as above; conditions: P. falciparum in erythrocytes, SYBR Green DNA, 72 h; series mostly up to 28.7 µM
Method in brief: as §1

[10] = system: CP191; assay: as above; conditions: P. falciparum in erythrocytes, SYBR Green DNA, 72 h; series mostly up to 28.7 µM
Method in brief: as §1

[11] = system: CP192; assay: as above; conditions: P. falciparum in erythrocytes, SYBR Green DNA, 72 h; series mostly up to 28.7 µM
Method in brief: as §1

[12] = system: CP194; assay: as above; conditions: P. falciparum in erythrocytes, SYBR Green DNA, 72 h; series mostly up to 28.7 µM
Method in brief: as §1

[13] = system: CP201; assay: as above; conditions: P. falciparum in erythrocytes, SYBR Green DNA, 72 h; series mostly up to 28.7 µM
Method in brief: as §1

[14] = system: CP203; assay: as above; conditions: P. falciparum in erythrocytes, SYBR Green DNA, 72 h; series mostly up to 28.7 µM
Method in brief: as §1

[15] = system: CP211; assay: as above; conditions: P. falciparum in erythrocytes, SYBR Green DNA, 72 h; series mostly up to 28.7 µM
Method in brief: as §1

[16] = system: CP217; assay: as above; conditions: P. falciparum in erythrocytes, SYBR Green DNA, 72 h; series mostly up to 28.7 µM
Method in brief: as §1

[17] = system: CP237; assay: as above; conditions: P. falciparum in erythrocytes, SYBR Green DNA, 72 h; series mostly up to 28.7 µM
Method in brief: as §1

[18] = system: CP238; assay: as above; conditions: P. falciparum in erythrocytes, SYBR Green DNA, 72 h; series mostly up to 28.7 µM
Method in brief: as §1

[19] = system: CP247; assay: as above; conditions: P. falciparum in erythrocytes, SYBR Green DNA, 72 h; series mostly up to 28.7 µM
Method in brief: as §1

[20] = system: CP215; assay: as above; conditions: P. falciparum in erythrocytes, SYBR Green DNA, 72 h; series mostly up to 28.7 µM
Method in brief: as §1

[21] = at 28.7 µM (top of the series), parasite line A
[22] = at 28.7 µM (top of the series), parasite line B
Potency is the fitted concentration of half-maximal effect.

Cc1c(N(C)CS(=O)(=O)O)c(=O)n(-c2ccccc2)n1C
inactive: activity, negative = inhibition ([1]; at 12.8 µM (top of the series), parasite line A) 17.9% | activity, negative = inhibition ([1]; at 12.8 µM (top of the series), parasite line B) 23.3% | Potency [2] | Potency [3] | Potency [4] | Potency [5] | Potency [6] | Potency [7] | Potency [8] | Potency [9] | Potency [10] | Potency [11] | Potency [12] | Potency [13] | Potency [14] | Potency [15] | Potency [16] | Potency [17] | Potency [18] | Potency [19]

COc1c(C)c2c(c(O)c1C/C=C(\C)CCC(=O)O)C(=O)OC2
active: Potency ([1]; parasite line A) 3.16 µM | Potency ([1]; parasite line B) 3.55 µM | Potency [2] 3.55 µM | Potency [3] 2.51 µM | Potency [4] 2.51 µM | Potency [5] 3.16 µM | Potency [6] 2.51 µM | Potency [7] 3.16 µM | Potency [8] 2.82 µM | Potency [9] 3.16 µM | Potency [10] 2.82 µM | Potency [12] 4.55 µM | Potency [13] 5.73 µM | Potency [14] 3.22 µM | Potency [15] 4.55 µM | Potency [20] 3.22 µM | Potency [16] 2.51 µM | Potency [17] 3.55 µM | Potency [18] 3.16 µM

CC(=O)OCC(=O)NCCCOc1cccc(CN2CCCCC2)c1
inactive: activity, negative = inhibition [1, 21] 16.5% | activity, negative = inhibition [1, 22] 8.13% | Potency [2] | Potency [3] | Potency [4] | Potency [5] | Potency [6] | Potency [7] | Potency [8] | Potency [9] | Potency [10] | Potency [11] | Potency [12] | Potency [13] | Potency [14] | Potency [20] | Potency [16] | Potency [17] | Potency [18] | Potency [19]

NC(=O)C(=O)N/N=C/c1ccc([N+](=O)[O-])o1
inactive: activity, negative = inhibition [1, 21] -26.1% | activity, negative = inhibition [1, 22] -11.4% | Potency [2] | Potency [3] | Potency [4] | Potency [5] | Potency [6] | Potency [7] | Potency [8] | Potency [9] | Potency [10] | Potency [16] | Potency [17] | Potency [18] | Potency [19]

COC1=CC(=O)C[C@@H](C)[C@]12Oc1c(Cl)c(OC)cc(OC)c1C2=O
inactive: activity, negative = inhibition [1, 21] 4.87% | activity, negative = inhibition [1, 22] -1.47% | Potency [2] | Potency [3] | Potency [4] | Potency [5] | Potency [6] | Potency [7] | Potency [8] | Potency [9] | Potency [10] | Potency [11] | Potency [12] | Potency [13] | Potency [14] | Potency [15] | Potency [20] | Potency [16] | Potency [17] | Potency [18] | Potency [19]

N[C@H](CO)C(=O)O
inactive: activity, negative = inhibition [1, 21] -0.225% | activity, negative = inhibition [1, 22] -23.4% | Potency [2] | Potency [3] | Potency [4] | Potency [5] | Potency [6] | Potency [7] | Potency [8] | Potency [9] | Potency [10] | Potency [11] | Potency [12] | Potency [13] | Potency [14] | Potency [15] | Potency [16] | Potency [17] | Potency [18] | Potency [19]

C#C[C@]1(OC(C)=O)CC[C@H]2[C@@H]3CCC4=C[C@@H](OC(C)=O)CC[C@@H]4[C@H]3CC[C@@]21C
inactive: activity, negative = inhibition [1, 21] -15% | activity, negative = inhibition [1, 22] -19.2% | Potency [2] | Potency [3] | Potency [4] | Potency [5] | Potency [6] | Potency [7] | Potency [8] | Potency [9] | Potency [10] | Potency [12] | Potency [13] | Potency [14] | Potency [15] | Potency [20] | Potency [16] | Potency [17] | Potency [18] | Potency [19]

CC(C)(Oc1ccc(Cl)cc1)C(=O)O
inactive: activity, negative = inhibition [1, 21] 5.47% | activity, negative = inhibition [1, 22] 14.8% | Potency [2] | Potency [3] | Potency [4] | Potency [5] | Potency [6] | Potency [8] | Potency [9] | Potency [10] | Potency [11] | Potency [12] | Potency [13] | Potency [14] | Potency [15] | Potency [20] | Potency [16] | Potency [17] | Potency [18] | Potency [19]

COc1cc(-c2ccc(=O)[nH]n2)ccc1OC(F)F
inactive: Potency [2] | Potency [3] | Potency [6] | Potency [8] | Potency [13] | Potency [16]
active: Potency ([1]; parasite line A) 11.2 µM | Potency ([1]; parasite line B) 0.891 µM | Potency [4] 0.178 µM | Potency [5] 0.891 µM | Potency [7] 0.251 µM | Potency [17] 0.112 µM

COc1ccc(CN2CCN(C(c3ccc(F)cc3)c3ccc(F)cc3)CC2)c(OC)c1OC
active: Potency ([1]; parasite line A) 8.91 µM | Potency ([1]; parasite line B) 8.91 µM | Potency [2] 7.94 µM | Potency [3] 2.82 µM | Potency [4] 10 µM | Potency [5] 7.08 µM | Potency [6] 10 µM | Potency [7] 12.6 µM | Potency [8] 12.6 µM | Potency [9] 10 µM | Potency [10] 7.94 µM | Potency [12] 15.1 µM | Potency [13] 15.1 µM | Potency [14] 13.5 µM | Potency [15] 16.9 µM | Potency [16] 11.2 µM | Potency [17] 8.91 µM | Potency [19] 10 µM

c1ccc(CNCCNCc2ccccc2)cc1
inactive: activity, negative = inhibition [1, 21] 2.06% | activity, negative = inhibition [1, 22] 5.37% | Potency [2] | Potency [10] | Potency [11] | Potency [13]
active: Potency [3] 10 µM | Potency [17] 3.16 µM

CCOc1ccc2nc3cc(N)ccc3c(N)c2c1
active: Potency ([1]; parasite line A) 7.94 µM | Potency ([1]; parasite line B) 5.01 µM | Potency [2] 11.2 µM | Potency [3] 1.78 µM | Potency [4] 7.94 µM | Potency [5] 8.91 µM | Potency [6] 7.08 µM | Potency [7] 10 µM | Potency [8] 6.31 µM | Potency [9] 5.01 µM | Potency [10] 5.01 µM | Potency [11] 9.53 µM | Potency [12] 15.1 µM | Potency [13] 12 µM | Potency [14] 16.9 µM | Potency [20] 9.53 µM | Potency [16] 7.08 µM | Potency [17] 4.47 µM | Potency [18] 5.01 µM | Potency [19] 10 µM

CC1=C(C(=O)OC(C)C)C(c2cccc([N+](=O)[O-])c2)C(C(=O)OC2CN(C(c3ccccc3)c3ccccc3)C2)=C(N)N1 (stereo not drawn)
active: Potency ([1]; parasite line A) 3.55 µM | Potency ([1]; parasite line B) 7.08 µM | Potency [2] 7.08 µM | Potency [3] 3.16 µM | Potency [4] 7.08 µM | Potency [5] 4.47 µM | Potency [6] 7.08 µM | Potency [7] 11.2 µM | Potency [9] 10 µM | Potency [10] 7.08 µM | Potency [11] 7.57 µM | Potency [12] 6.75 µM | Potency [13] 7.57 µM | Potency [14] 12 µM | Potency [15] 6.75 µM | Potency [20] 7.57 µM | Potency [16] 6.31 µM | Potency [17] 12.6 µM | Potency [18] 8.91 µM | Potency [19] 10 µM
